Values joined by “and” are separate entries in the source; they are usually repeats but may differ in a detail not shown here. Equal entries are not always repeated. Results filed as inconclusive are left out. Active and inactive are the calls of the source. Calls come from the whole dose curve; as a rule, active = well fitted curve in the direction sought with a large enough effect; inconclusive = small, poorly fitted or top-dose-only effect, or another doubt; inactive = no such curve, though single readings can be large; an effect the other way counts as inactive or inconclusive.
What was measured:
[1] = Quantitative highthroughput screen to assess conditional lethalithy of NOMO1 cells grown in RPMI1640 with untreated serum (RPMI+s) (AID 1963876); note: nearly all actives have a fitted effect of over 35% in size; note: potency is the fitted concentration of half-maximal effect;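 for viability: 100% = DMSO wells and 0% = empty wells without cells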
Summary of the method: (§1)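 Each medium arm—HPLM with 10% dialyzed FBS, or RPMI1640 with 5 mM glucose and 10% untreated or dialyzed FBS—was screened against an 11-point, 3-fold compound titration for 48 h at 37 °C, with CellTiter-Glo luminescence as endpoint.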

[2] = Quantitative highthroughput screen to assess conditional lethalithy of NOMO1 cells grown in RPMI1640 with dialyzed fetal bovine serum (RPMI+ds) (AID 1963877); note: nearly all actives have a fitted effect of over 30% in size; note: potency is the fitted concentration of half-maximal effect;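 for viability: series mostly up to about 46 µM; 100% = DMSO control wells and 0% = empty wells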
Summary of the method: as §1

[3] = Quantitative highthroughput screen to assess conditional lethalithy of NOMO1 cells grown in Human Plasma-Like Medium with dialyzed fetal bovine serum (HPLM+ds) (AID 1963878); note: nearly all actives have a fitted effect of over 35% in size; note: potency is the fitted concentration of half-maximal effect;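 for viability: 100% = DMSO wells and 0% = empty wells on each plate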
Summary of the method: as §1

[4] = Quantitative highthroughput screen to assess conditional lethalithy of P12 Ichikawa cells grown in Human Plasma-Like Medium with dialyzed fetal bovine serum (HPLM+ds) (AID 1963879); settings: Potency: viability; note: nearly all actives have a fitted effect of over 35% in size; note: potency is the fitted concentration of half-maximal effect; for viability: series mostly up to about 46 µM
Summary of the method: as §1

[5] = Quantitative highthroughput screen to assess conditional lethalithy of P12 Ichikawa cells grown in RPMI1640 with untreated serum (RPMI+s) (AID 1963881); settings: Potency: viability; note: nearly all actives have a fitted effect of over 35% in size; note: potency is the fitted concentration of half-maximal effect;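 for viability: series mostly up to about 46 µM; 100% = DMSO wells and 0% = empty wells without cells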
Summary of the method: as §1

[6] = Quantitative highthroughput screen to assess conditional lethalithy of SEM cells grown in Human Plasma-Like Medium with dialyzed fetal bovine serum (HPLM+ds) (AID 1963882); note: nearly all actives have a fitted effect of over 35% in size; note: potency is the fitted concentration of half-maximal effect; for viability: series mostly up to about 46 µM
Summary of the method: as §1

[7] = Quantitative highthroughput screen to assess conditional lethalithy of SEM cells grown in RPMI1640 with unreated serum (RPMI+s) (AID 1963883); note: nearly all actives have a fitted effect of over 35% in size; note: potency is the fitted concentration of half-maximal effect;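 for viability: 100% = DMSO wells and 0% = empty wells without cells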
Summary of the method: as §1

[8] = Quantitative highthroughput screen to assess conditional lethalithy of SEM cells grown in RPMI1640 with dialyzed fetal bovine serum (RPMI+ds) (AID 1963884); note: nearly all actives have a fitted effect of over 35% in size; note: potency is the fitted concentration of half-maximal effect;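 for viability: series mostly up to about 46 µM; 100% = DMSO control wells and 0% = empty wells without cells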
Summary of the method: as §1

[9] = Cellular viability qHTS for adrenocortical cancer (ACC) cell line NCI-H295R (AID 1963990); note: nearly all actives have a fitted effect of over 60% in size; note: potency is the fitted concentration of half-maximal effect
Summary of the method: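 IC50 and maximal efficacy derive from four-parameter logistic modelling of titration curves, with reads scaled between DMSO-only wells (0%) and doxorubicin hydrochloride (100% inhibition). Compounds spanned up to 46 uM over 48 h.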

[10] = Quantitative highthroughput screen to assess conditional lethalithy of P12 Ichikawa cells grown in RPMI1640 with dialyzed fetal bovine serum (RPMI+ds) (AID 1963880); settings: Potency: P12-Ichikawa viability; note: nearly all actives have a fitted effect of over 35% in size; note: potency is the fitted concentration of half-maximal effect;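 for viability: 100% = DMSO wells and 0% = empty wells on each plate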
Summary of the method: as §1

[11] = Cellular viability qHTS for adrenocortical cancer (ACC) cell line SW-13 (AID 1963989); settings: SW-13 ACC cells viability, CellTiter-Glo, 48 h; activity (max response): hits give low values;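 note: cells grown in serum-free medium with ITS supplement; % is set by controls: 0 for no effect and ±100 for the full control effect; nearly all actives have a fitted effect of over 65% in size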
Summary of the method: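 Luminescent ATP read-out (CellTiter-Glo, 20 min at room temperature) measured metabolically competent SW-13 cells after 48 h compound treatment. Final concentrations spanned up to 46 uM; bortezomib served as positive control.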

CC(C)[C@H](C(=O)Nc1ccc(C(=O)NO)cc1)c1ccccc1
active: Potency [1] 3.32 µM | Potency [2] 2.64 µM | Potency [3] 2.64 µM | Potency [4] 2.35 µM | Potency [5] 2.09 µM | Potency [6] 1.48 µM | Potency [7] 1.66 µM | Potency [8] 1.48 µM | Potency [9] 1.26 µM

C[C@@H]1[C@H](O)[C@@H](C)C=CC=CC=CC=CC=CC=CC=C[C@H](O[C@@H]2O[C@H](C)[C@H](O)[C@H](N)[C@@H]2O)C[C@@H]2O[C@](O)(C[C@@H](O)C[C@@H](O)[C@H](O)CC[C@@H](O)C[C@@H](O)CC(=O)O[C@H]1C)C[C@H](O)[C@@H]2C(=O)O
inactive: Potency [1] | Potency [2] | Potency [3] | Potency [4] | Potency [5] | Potency [6] | Potency [8]

COc1cccc2c1C(=O)c1c(O)c3c(c(O)c1C2=O)C[C@@](O)(C(C)=O)C[C@H]3O[C@H]1C[C@H](N)[C@H](O)[C@H](C)O1
active: Potency [1] 0.264 µM | Potency [2] 0.235 µM | Potency [3] 0.264 µM | Potency [4] 0.264 µM | Potency [5] 0.209 µM | Potency [6] 0.0833 µM | Potency [7] 0.0469 µM | Potency [8] 0.0833 µM

O=c1c(O)c(-c2ccc(O)cc2)oc2cc(O)cc(O)c12
inactive: Potency [1] | Potency [2] | Potency [3] | Potency [4] | Potency [10] | Potency [6] | Potency [9]

Cn1cc(-c2ccc3ncc(Cc4ccc5ncccc5c4)n3n2)cn1
inactive: Potency [1] | Potency [2] | Potency [3] | Potency [4] | Potency [5] | activity (max response) [11] 2.95% | Potency [9]
active: Potency [6] 8.33 µM | Potency [7] 9.35 µM | Potency [8] 10.5 µM

CC(NCc1ccc2c(c1)nc(NC(=O)c1ccc(-c3cn[nH]c3)s1)n2CC(C)(C)O)C(C)(C)C (centres undefined)
active: Potency [1] 2.64 µM | Potency [2] 2.64 µM | Potency [3] 1.48 µM | Potency [4] 2.35 µM | Potency [10] 2.64 µM | Potency [6] 0.0264 µM | Potency [7] 0.0418 µM | Potency [8] 0.0187 µM

CCCCCCCN(CC)CCCC(O)c1ccc(NS(C)(=O)=O)cc1 (centres undefined)
inactive: Potency [1] | Potency [2] | Potency [3] | activity (max response) [11] -11.3% | Potency [9]
active: Potency [4] 13.2 µM | Potency [10] 18.7 µM

Nc1ccc(S(=O)(=O)Nc2ccnn2-c2ccccc2)cc1
inactive: Potency [1] | Potency [2] | Potency [3] | Potency [4] | Potency [5] | Potency [6] | Potency [7] | Potency [8] | activity (max response) [11] 3.92% | Potency [9]

C[C@H](O)[C@@H]1C(=O)N2C(C(=O)O)=C(S[C@@H]3CN[C@H](CNS(N)(=O)=O)C3)[C@@H](C)[C@@H]12
inactive: Potency [1] | Potency [2] | Potency [3] | Potency [4] | Potency [5] | Potency [7] | Potency [8] | activity (max response) [11] 8.99% | Potency [9]

COc1cc(OC)cc(-c2ccc3ncc4ccc(=O)n(-c5ccc(N6CCNCC6)c(C(F)(F)F)c5)c4c3c2)c1
active: Potency [2] 8.33 µM | Potency [3] 14.8 µM | Potency [4] 10.5 µM | Potency [6] 14.8 µM
inactive: Potency [1]

NS(=O)(=O)c1cc(C(=O)O)c(NCc2ccco2)cc1Cl
inactive: Potency [1] | Potency [2] | Potency [3] | Potency [4] | Potency [10] | activity (max response) [11] -1.8% | Potency [9]

NC(=O)c1ncn([C@@H]2O[C@H](CO)[C@@H](O)[C@@H]2O)c1O
inactive: Potency [1] | Potency [2] | Potency [3] | Potency [4] | Potency [5] | Potency [7] | Potency [8]

O=C1NC(=O)C(=Cc2ccc(-c3ccc(F)cc3O)o2)S1
active: Potency [2] 10.5 µM | Potency [5] 6.62 µM
inactive: Potency [1] | Potency [3] | Potency [4] | Potency [6] | Potency [7]

O=C(c1ccc(F)c(F)c1Nc1ccc(I)cc1F)N1CC(O)([C@H]2CCCCN2)C1
inactive: Potency [6]
active: Potency [1] 0.743 µM | Potency [2] 0.743 µM | Potency [3] 0.526 µM | Potency [4] 8.33 µM | Potency [5] 8.33 µM

Cc1oncc1C(=O)Nc1ccc(C(F)(F)F)cc1
inactive: Potency [1] | Potency [2] | Potency [3] | Potency [4] | Potency [5] | Potency [6] | activity (max response) [11] -12.3% and -17.5% | Potency [9]

C[C@]12CCC3c4ccc(O)cc4CCC3C1CCC2=O (some centres undefined)
inactive: Potency [1] | Potency [2] | Potency [3] | Potency [4] | Potency [5] | Potency [7] | activity (max response) [11] -21% | Potency [9]

Cn1cc(-c2ccc3nnc(C(F)(F)c4ccc5ncccc5c4)n3n2)cn1
inactive: Potency [1] | Potency [2] | Potency [3] | Potency [4] | Potency [10] | Potency [6] | Potency [7] | Potency [8] | activity (max response) [11] 3.57% | Potency [9]

Nc1nc(=O)n([C@H]2CSC(CO)O2)cc1F (some centres undefined)
inactive: Potency [1] | Potency [2] | Potency [3] | Potency [4] | Potency [5] | Potency [7]

Cn1cc(C=CC(=O)c2cccc(F)c2)cc1C=CC(=O)NO
inactive: Potency [1] | Potency [2] | Potency [3] | Potency [4] | Potency [5] | Potency [6] | Potency [7]

Cc1cccc(C#Cc2ccccc2)n1
active: Potency [8] 13.2 µM
inactive: Potency [1] | Potency [2] | Potency [3] | Potency [4] | Potency [10] | Potency [6] | Potency [7]

Cn1cc(C=C2C(=O)Nc3cccnc32)c2ccccc21
inactive: Potency [3]
active: Potency [1] 7.43 µM | Potency [2] 9.35 µM | Potency [4] 9.35 µM | Potency [5] 23.5 µM
